Data taken from PubChem BioAssay AID434994 (NMMLSC, 2010).
The other results are listed elsewhere or left out. Values without a mark were called inactive.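 How the source made its calls: active means superoxide signal below 65% of the plate average of sample wells; inactive means the rest.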

Experiment: retest of yeast aging ROS inhibitors – cherry picked compounds, confirmation (AID 434994);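 further: cells aged with compound for 7 days at 30 degrees C before staining; 100% equals mean DHE fluorescence of all compound wells on the plate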
Details: S. cerevisiae aging, superoxide DHE fluorescence; at 10 µM; active compounds read low

SMILES | superoxide response (% of plate) [%]
CN1CCN(C(=S)SCC(=O)Nc2ccc(Cl)cc2C(=O)c2ccccc2)CC1 | 111
C[C@]12CCC3C(CC[C@H]4C[C@@H](O)CC[C@]34C)C1C[C@@H](O)[C@H]2O (some centres not stated) | 90.6
